# Source: PubChem BioAssay (Tox21)
# Results filed as inconclusive are left out. Where a call stands in place of a potency, no number is given. Some structures have more than one record in an assay (separate samples or runs), and their calls can disagree. Calls of active or inactive are those of the source. Calls follow the shape of the dose curve; as a rule, active = well fitted inhibition curve with a large enough effect in the signal ratio in the repeat runs (not every such curve was filed as active); inconclusive = weak or mixed curves, or effect the other way; inactive = no such curve, though single readings can be large or run the other way; the % refers to the signal ratio.
# Biological target: Estrogen receptor beta (Homo sapiens) (UniProt Q92731)
# Sequence (Q92731 whole entry, looked up): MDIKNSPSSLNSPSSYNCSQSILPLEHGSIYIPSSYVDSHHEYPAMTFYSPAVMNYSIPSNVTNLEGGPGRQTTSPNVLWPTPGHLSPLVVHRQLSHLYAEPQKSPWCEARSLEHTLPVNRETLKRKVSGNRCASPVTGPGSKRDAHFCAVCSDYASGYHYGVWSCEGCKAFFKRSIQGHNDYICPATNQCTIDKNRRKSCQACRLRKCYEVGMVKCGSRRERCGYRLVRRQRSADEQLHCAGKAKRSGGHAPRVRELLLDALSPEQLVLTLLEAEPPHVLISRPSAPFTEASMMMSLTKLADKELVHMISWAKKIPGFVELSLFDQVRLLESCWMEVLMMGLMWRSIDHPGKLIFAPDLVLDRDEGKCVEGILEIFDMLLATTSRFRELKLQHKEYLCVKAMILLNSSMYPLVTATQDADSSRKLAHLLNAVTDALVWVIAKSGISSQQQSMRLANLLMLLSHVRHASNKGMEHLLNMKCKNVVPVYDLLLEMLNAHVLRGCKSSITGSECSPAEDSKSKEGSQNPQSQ
# Assay: qHTS assay to identify small molecule antagonists of the estrogen receptor beta (ER-beta) signaling pathway (AID 1259378)
# Details: ER-beta-UAS-bla HEK293T, beta-lactamase FRET ratio, 16 h; series mostly up to 92.4 µM; activity, negative = inhibition: at the top concentration
# Text: National Center for Advancing Translational Sciences [NCATS]
# NIH Chemical Genomics Center [NCGC]
# U.S. Environmental Protection Agency [EPA]
# National Institutes of Environmental Health Sciences [NIEHS]
# National Toxicology Program [NTP]
# U.S. Food and Drug Administration [FDA]
# Estrogen receptor (ER), a nuclear hormone receptor, plays an important role in development, metabolic homeostasis and reproduction. Two subtypes of ER, ER-alpha and ER-beta, have similar expression patterns with some uniqueness in both types. Endocrine disrupting chemicals (EDCs) and their interactions with steroid hormone receptors like ER causes disruption of normal endocrine function. To identify the compounds that inhibit ER signaling, an ER-beta-UAS-bla GripTite cell line (Life Technologies, Madison, WI, USA) containing a beta-lactamase reporter gene under the control of an UAS response element was used to screen Tox21 10K compound library.
# Tox21 Assay Protocol Summary:
# ER-beta-UAS-bla HEK293T cells were dispensed at 2,000 cells/4 uL of assay medium containing 2% charcoal stripped FBS per well into black wall/clear-bottom 1536-well plates using a Multidrop Combi (ThermoFisher Scientific, Waltham, MA) dispenser. After the assay plates were incubated at a 37C and 5% CO2 for 6 hr, 23 nL of compounds dissolved in DMSO, positive controls or DMSO only was transferred to the assay plate by a Pintool station (Kalypsys, San Diego, CA), followed by addition of 1 uL (1nM as final concentration) of 17-beta-estradiol (E2) in assay medium using a BioRAPTR FRD (Flying Reagent Dispenser, Aurora Discovery, San Diego, CA). The plates were incubated at 37C and 5% CO2 for 16 hr. Then 1 uL of LiveBLAzerTM B/G FRET substrate was added using a Flying Reagent Dispenser, the plates were incubated at room temperature for 2 hours, and fluorescence intensity was measured by an Envision plate reader (PerkinElmer, Shelton, CT).
# Potency is read from the fitted curve at half-maximal effect.
SMILES,Potency,"activity, negative = inhibition"
CN1C(=O)CC[C@H]1c1cccnc1,inactive,
c1ccc(Oc2ccccc2)cc1,inactive,
Brc1ccc(Br)c(Br)c1,inactive,
CCc1ccccc1CC,inactive,
CC(=O)OCCOC(C)=O,,2.14% (inactive)
CCNC(=S)NCC,inactive,
COc1ccc([N+](=O)[O-])cc1N,inactive,
COCCOC(=O)c1ccccc1C(=O)OCCOC,inactive,
C=Cc1ccc(C)cc1,inactive,
CCCCCC(=O)O,inactive,
CN(C)CCOC(=O)COc1ccc(Cl)cc1,inactive,
NCCNCCN,inactive,
OCc1cccc(Oc2ccccc2)c1,,-10.7% (inactive)
CC(C)CC(=O)CC(C)CC(C)C (stereo not given),inactive,
Clc1ccccn1,inactive,
Cc1ccc(S(=O)(=O)N=C=O)cc1,inactive,
O=C(O)c1ccc(S(=O)(=O)N(Cl)Cl)cc1,inactive,
CCOC(=O)n1ccn(C)c1=S,inactive,
CCNc1ccccc1,,0.804% (inactive)
CC(C)(C#N)c1cc(Cn2cncn2)cc(C(C)(C)C#N)c1,inactive,

SMILES,Potency,"activity, negative = inhibition"
O=C1CCCC1,,-3.66% (inactive)
CCO[Si](CCC#N)(OCC)OCC,,16.4% (inactive)
O=[N+]([O-])c1ccc2nc[nH]c2c1,inactive,
Cc1ccc([N+](=O)[O-])cc1S(=O)(=O)O,inactive,
CCCCCCCCCCCC(=O)OC,inactive,
N[C@H](Cc1c[nH]c2ccccc12)C(=O)O,inactive,
COc1ccccc1OCC(O)CO (stereo not given),inactive,
OCc1ccccc1,inactive,
O=c1[nH]cnc2[nH]ncc12,22.2 µM (active) and inactive,
CN/C(=C\[N+](=O)[O-])NCCSCc1csc(CN(C)C)n1,inactive,
CC(C)CC(C)O (stereo not given),inactive,
C=CC(C)CCCC(C)(C)O (stereo not given),inactive,
COc1ccc(N)c(C)c1,inactive,
CCOC(=O)c1ccc(N)cc1,inactive,
CNC(=S)N(C)C,inactive,
CCCCCCCCCCCCCCCCO,inactive,
CC(=O)OC1CC(C)OC(C)O1 (stereo not given),inactive,
CC(=O)CC(C)(C)O,inactive,
CC(=O)c1ccc(O)cc1,,11.5% (inactive)
CCCCCCCCCCCCCCCC(=O)OC(C)C,inactive,
